The full list was thinned out, with hits kept by preference.
Pf Dd2 growth – Plasmodium falciparum Dd2 growth inhibition; P. falciparum Dd2 growth, SYBR Green, 72 h; Potency, µM (titrated, usually from 28.9 µM), inactives show at the highest dose activity, negative = inhibition, hits mostly inhibitors; hit rate 4.3% among 120,000; active = well fitted inhibition curve with a large enough effect;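 also: plate controls were DMSO vehicle for no effect and reference drug for full effect; nearly all actives have a fitted effect of over 65% in size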
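Readout: SYBR Green fluorescence, 485 nm excitation, 535 nm emission, after ~16 h lysis at 37C. Before that, Dd2-infected red cells (2.5% hematocrit) grew 72 h with compound, 29 uM top final concentration.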
Numbers without * were called inactive; i = inactive; [ ] = another dose, or the depositor's remark. Potency is read from the fitted curve at half-maximal effect.

SMILES | Pf Dd2 growth
Cc1cc(-c2cc(-c3cccs3)nc3c(C)noc23)ccn1 | 1%[44.1 µM]
CCOc1ccccc1CN1CCCCCCNC(=O)[C@@H]2CCC[C@@H]21 | 2.8µM*
CN(C)C(=O)CN1C(=O)CO[C@H](c2ccc(NC(=O)C3CC3)cc2)[C@H]1CO | 8%[44.1 µM]
O=C(c1ccc(Cl)cc1)N1CC2(CCN(CC3CC3)C2)Cc2ccccc21 (centres undefined) | 6.3µM*
COc1ccc(-c2noc(CC3CCN(C(=O)c4ccc(C)nc4)CC3)n2)cc1 | i
O=C(Cc1ccc(N(Cc2ccc(F)cc2)C(=O)c2ccco2)cc1)NCC1CC1 | -5%
CN(C)C(=O)CN1CCCC(CO)(CC2CC2)C1 (centres undefined) | -20%
COCC(=O)NC[C@H]1OC[C@@H](NCc2ccccc2F)[C@@H]1O | 1%[44.1 µM]
Cc1csc(Nc2ccc3ncn(Cc4ccccn4)c(=O)c3n2)n1 | -21%[44.1 µM]
O=C(C1CCCC1)N1CC2(CCN(C3COC3)C2)OCc2ccccc21 (centres undefined) | -28%
O=C(NCc1cccc(Cl)c1)C(=O)Nc1ccc2nc3n(c(=O)c2c1)CCCCC3 | 29%
O=C(N[C@H]1C[C@H]2C(=O)NC[C@@H](CCC(=O)N3CCCCC3)N2C1)c1cccs1 | 16%[44.1 µM]
O=C(N[C@@H]1CCN(C(=O)c2ccc3cc[nH]c3c2)C[C@H]1O)c1cnccn1 | 1%
Cc1ccc(-c2c3c(=O)n(C)c(=O)n(C)c3c3c(-c4cccc(C)c4)nc4ccccc4n23)cc1 | i
O=C1NCCCCCCN(Cc2ccncc2)[C@@H]2CN(C3CCOCC3)CC[C@@H]12 | 8%
Cc1ccc([S+](=O)([O-])N2CCn3c(nn(-c4ccc(F)cc4)c3=O)C2)cc1 | 15%
Cn1c(CO[C@H]2CN(Cc3ccc(C#N)cc3)C[C@H]2F)nc2ccccc21 | i
CCOc1ccccc1C(=O)N1CCCn2ccnc2C1CC (centres undefined) | i
N#Cc1cccc(C(=O)NC2CCN(c3cc(-c4ccc(F)cc4)[nH]n3)C2)c1 (centres undefined) | -12%
COc1ccc(-c2cnc(Nc3cc(F)cc(N4CCOCC4)c3)c3c2CCO3)cn1 | 11µM*
O=C(c1ccccc1F)N1CC(Oc2ccc(F)c(F)c2)C1 | -21%
CCOc1ccc(NC(=O)Cn2cc(C(=O)c3ccco3)c3ccccc32)cc1 | -24%
CCOc1ccc(CCNCc2c(C(=O)O)n(Cc3ccc(C)cc3)c3cc(OC)ccc23)cc1 | 11µM*
O=C(c1cnc2c(c1)N(C(=O)CCc1ccccc1)CCC2)N1CCC(c2ccccc2)CC1 | 132%
O=C(c1cccs1)C1CCCN(Cc2nc(CCc3ccccc3)no2)C1 (centres undefined) | -18%
SMILES | Pf Dd2 growth
COC[C@H]1CCCN1Cc1nc(C2(O)CCN(Cc3ccc(F)cc3)CC2)cs1 | 7.9µM*
O[C@@H]1CO[C@H]2[C@@H]1OC[C@@H]2n1nnnc1SCc1ccco1 | -8%[44.1 µM]
O=C(NC1CCCC1)N1CC(Oc2cccc(-c3nc(-c4ccccc4)no3)c2)C1 | i[5.79 µM]
CCc1ccc(CNC(=O)c2ccc(CN3C(=O)NC4(CCOCC4)C3=O)cc2)cc1 | i
COc1ccc(-c2cnc([C@@H]3COCCN3Cc3ccncc3)[nH]2)cc1 | i
COc1ccc(C(=O)N[C@@H]2CCC[C@@H]2C(=O)NC2CCCC2)cc1 | 11%
O=C(Nc1nn(-c2cccc(F)c2)c2cccc(N3CCOCC3)c12)C1CCC1 | 8%
Cc1ccc(-c2nc(C3CC(=O)N(C4CCCCC4)C3)no2)cc1C (centres undefined) | 38%
O=C(C1CCCC1)N1CCc2nc(-c3ccc(Cl)cc3)nc(-c3ccccc3)c2C1 | i
CN1C(=O)c2cccn2CC1CNC(=O)c1ccnn1C (centres undefined) | i
COc1ccc(NC(=O)Cn2cccc2-c2nc(-c3ccc(F)cc3)no2)cc1Cl | 11µM*
CC1CCN([C@@H]2[C@H](O)[C@H](CO)O[C@@H]2CNC2CCOCC2)CC1 | -15%[44.1 µM]
Cc1ccc(-c2ccccc2CN)cc1Cl | 11µM*
O=C(c1ccccc1)N1CCC(N2CCOC2=O)CC1 | 4%[44.1 µM]
COCc1noc([C@@H]2CN(S(=O)(=O)Cc3ccc(F)cc3)C[C@H]2C(N)=O)n1 | 9%
CCOc1ccccc1C(=O)NCC(c1cccs1)S(=O)(=O)c1ccc(F)c(C)c1 (centres undefined) | 20%
COc1cc(CNC(C)C)ccc1OCC(O)CN1CCSCC1 (centres undefined) | -17%
CN(Cc1ccccc1C(F)(F)F)S(=O)(=O)NCc1ccccc1 | -17%
COCCOc1ccc2c(n1)CCN(C(=O)c1ccccc1C)C2 | 17%
COCCn1c(=N)c(C(=O)NC2CCCC2)cc2c(=O)n3cc(C)ccc3nc21 | 3%
COC(=O)CNC(=O)N1CCCN(S(C)(=O)=O)C(c2ccccc2)CC(=O)NCC1 (centres undefined) | 0%
CN(C)c1ccc(CN2CCCC3(CC(c4cccc(C(F)(F)F)c4)=NO3)C2)cc1 (centres undefined) | 7%
CCCN1CCN(c2cc3c(cc2F)c(=O)c(S(=O)(=O)c2ccc(Cl)cc2)cn3C)CC1 | 10µM*
O=C(Nc1ccccc1)Nc1ccc([C@H]2OCC(=O)N(Cc3ccccc3)[C@@H]2CO)cc1 | i
O=C(Cc1ccccc1)Nc1sc2c(c1C(=O)Nc1ccccc1Cl)CCC2 | i
SMILES | Pf Dd2 growth
CN1CCN(Cc2c(O)ccc3cc(-c4ccc(Cl)cc4)c(=O)oc23)CC1 | 5µM*
CCN(CC)c1cc(CCC(=O)NCCN(C)C2CCCCC2)ccn1 | 1.6µM*
c1ccc(OCc2noc(-c3ccc(NC4CCSC4)nc3)n2)cc1 (centres undefined) | 10µM*
Cc1ccc(NC(=O)N2CC(c3nnc(-c4ccncc4)o3)C3(CCOCC3)C2)cc1 (centres undefined) | -1%
COc1ccc(OC)c([C@@H]2Nc3ccc(C(=O)O)cc3[C@@H]3C=CC[C@@H]32)c1 | 12%
CCc1cccc(NC(=O)CCS(=O)(=O)c2cc(Br)cc3c2N(C(C)=O)CC3)c1 | -10%
Cc1oc(C(O)c2cccc(O)c2)nc1C(=O)NCc1ccccc1 (centres undefined) | i
COc1ccc(Nc2ncnc3sc4c(c23)CCCC4)cc1 | 4%
COc1ccc(-c2nc3scc(CCNC(=O)c4cc(OC)cc(OC)c4)n3n2)cc1 | 7.1µM*
COc1ccc(C(=O)N[C@@H]2CCC[C@@H]2C(=O)N(C)CCc2ccccn2)cn1 | i
CS(=O)(=O)N1CCC(N2C(=O)C3(CCCCC3)C2c2ccccc2)CC1 (centres undefined) | -9%
COc1cccc(C(=O)N2CCC(CC(=O)NCc3ccccc3)C2)c1OC (centres undefined) | -14%
CCn1c(SCC(=O)c2ccc([N+](=O)[O-])cc2)nnc1-c1ccc(Cl)cc1 | i
COCC(=O)NC1CCC12CCN(Cc1ccccn1)CC2 (centres undefined) | -6%
COc1ccc(C(=O)N[C@@H]2CN(C(=O)Nc3cccc(C#N)c3)CCC[C@H]2O)cc1 | i
O=C(NC1CCOCC1)c1ccc2c(c1)OCCN(c1cccc(OC(F)(F)F)c1)C2 | -4%[44.1 µM]
CCCCN(CCC(=O)NCCCOC)C(=O)c1ccoc1 | 6%
